From the OligoGym collection

The sequences below were run against MMP20 (assay: pooled miR-30 sensor sort-seq; sequence = guide strand). Conditions: shRNA.
Note: reference of the scale not given here.

| Sequence | sensor-assay potency score (higher = more potent) |
| --- | --- |
| TTCTTGATCACGTTCATTGTGG | -0.0903 |
| TTTCCTTTCGTCGTAGCTGTAG | -0.397 |
| TAATTCTACAGCAGCATCGATT | -0.811 |
| TTCTACAGCAGCATCGATTTGG | -0.442 |
| TTTCACATCATCTTTGGGGAGG | -0.942 |
| TTTCCTTTTCCTTTCGTCGTAG | 0.328 |
| TTCTTGTACTTATAAGTTGGGT | -0.728 |
| TTAATTCTACAGCAGCATCGAT | -0.771 |
| TGTAGCTCCTTAATCTTCCTTA | -0.0346 |
| TTCCTTATCATGGAATTGCTTC | -0.732 |
| TAGTCTTTTTCCATTTTCCTTT | -0.827 |
| TATTTGTGTAATATTTGTCAAG | -1.1 |

What follows are sequences tested against MMP27 in the same assay as above. Conditions: shRNA.

| Sequence | sensor-assay potency score (higher = more potent) |
| --- | --- |
| TAATTCAAACTCAACATCCGTG | 0.0831 |
| TTAATTCAAACTCAACATCCGT | -0.367 |
| TTTCTTGTGGTCTTATCACAGA | -0.677 |
| TAATTTGGGAACATCAAGGCTG | 0.912 |
| TAGGTTTTTCTTGTGGTCTTAT | -0.201 |
| TTGTGGTCTTATCACAGACGGC | -1.63 |
| TAGTTTATTATTCTGTAGGTGA | -0.199 |
| AAGAACATTACTTCTCTGCGGA | 0.732 |
| ATTCTTTGTCTTAATGTCGTAT | -0.054 |
| TATTCTTTGTCTTAATGTCGTA | -0.516 |
| TATTTCAAGAGAGTAGAACTGG | 0.764 |
| TTTGGGAACATCAAGGCTGTTT | -0.134 |
